As usually defined, the AC50 is the concentration giving half of the maximal activity seen.

Active and inactive are the calls of the source. Rule for the calls: active = hit-call score of the fitted dose curve at least 0.9, where 1 is the maximum; inactive = score below 0.9.

What all share (conditions): mRNA level, 48 h; actives raise or lower the signal
Read-out in experiment [1]: adenosine kinase (ADK) gene, ADK (gene 132)
Description: LTEA_HepaRG_ADK: Life Technologies and Expression Analysis (LTEA) Assay for adenosine kinase (ADK) gene using HepaRG (AID 2283471). The method, boiled down: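 ADK expression quantified by qRT-PCR, normalised to three housekeeping genes, after 48 h exposure of HepaRG cells to eight concentrations (top 100 uM, half-log steps, duplicate, 0.5% DMSO). Up- or down-regulation fitted relative to vehicle.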

Read-out in experiment [2]: Alpha-fetoprotein (AFP) gene, AFP (gene 174)
Description: LTEA_HepaRG_AFP: Life Technologies and Expression Analysis (LTEA) Assay for Alpha-fetoprotein (AFP) gene using HepaRG (AID 2283472). The method, boiled down:
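qRT-PCR (Fluidigm TaqMan) readout of AFP transcript, normalized to three housekeeping genes, fitted bidirectionally against 0.5% DMSO baseline. HepaRG cells received chemicals for 48 h in serum-free induction medium, top concentration 100 uM, half-log steps.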

Read-out in another experiment: BCL2L11 (gene 10018)
As to the kind of experiment: LTEA_HepaRG_BCL2L11: Life Technologies and Expression Analysis (LTEA) Assay for Bcl-2 (BCL2L11) gene using HepaRG (AID 2283473). The gist of the method: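 HepaRG, 48 h exposure, 8-pt half-log series from 100 uM in 0.5% DMSO, duplicates; qRT-PCR (Fluidigm TaqMan) for BCL2L11, housekeeping-normalized; bidirectional curve fit relative to DMSO baseline.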

Read-out in experiment [3]: Apolipoprotein A-V (APOA5) gene, APOA5 (gene 116519)
Description: LTEA_HepaRG_APOA5: Life Technologies and Expression Analysis (LTEA) Assay for Apolipoprotein A-V (APOA5) gene using HepaRG (AID 2283474). The method, boiled down: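 HepaRG, 48 h chemical exposure in serum-free induction medium, 8-pt half-log series (top 100 uM), 0.5% DMSO vehicle, duplicates. Readout: APOA5 mRNA by qRT-PCR, housekeeping-normalized; bidirectional fit vs DMSO baseline.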

Read-out in experiment [4]: Apoptosis regulator Bcl-2 (Homo sapiens) (UniProt P10415)
As to the kind of experiment: LTEA_HepaRG_BCL2: Life Technologies and Expression Analysis (LTEA) Assay for Bcl-2 gene using HepaRG (AID 2283475). The method, boiled down:
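qRT-PCR read-out (Fluidigm TaqMan) of BCL2 transcript, normalised to three housekeeping genes, after 48 h chemical exposure of HepaRG cells; 8-point half-log series, top 100 uM, 0.5% DMSO vehicle. Gain or loss of signal fitted relative to DMSO baseline.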

Read-out in experiment [5]: Bcl-2 (BID) gene, BID (gene 637)
Description: LTEA_HepaRG_BID: Life Technologies and Expression Analysis (LTEA) Assay for Bcl-2 (BID) gene using HepaRG (AID 2283476). The gist of the method:
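HepaRG, 48 h exposure, 8-pt half-log series, top 100 uM, 0.5% DMSO vehicle, duplicates. Readout: BID mRNA by TaqMan qRT-PCR; housekeeping-normalized; bidirectional curve fit vs DMSO baseline.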

Read-out in the next experiment: Caspase-3 (Homo sapiens) (UniProt P42574)
Description: LTEA_HepaRG_CASP3: Life Technologies and Expression Analysis (LTEA) Assay for cysteine-aspartic acid protease (CASP3) using HepaRG (AID 2283477). The method, boiled down: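 HepaRG, 48 h exposure, 8 conc. (top 100 uM, half-log steps, duplicate), 0.5% DMSO vehicle; qRT-PCR of CASP3 transcript, housekeeping-normalised (ACTB/GAPDH/POLR2A); bidirectional curve fit vs DMSO baseline.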

Read-out in experiment [6]: Cytochrome P450 (CYP24A1), CYP24A1 (gene 1591)
As to the kind of experiment: LTEA_HepaRG_CYP24A1: Life Technologies and Expression Analysis (LTEA) Assay for Cytochrome P450 (CYP24A1) using HepaRG (AID 2283478). The method, boiled down:
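qRT-PCR read-out: CYP24A1 transcript levels normalized to three housekeeping genes, bidirectional curve fits against 0.5% DMSO baseline. Human HepaRG cells treated 48 h with chemicals at eight concentrations from 100 uM in half-log steps.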

Read-out in experiment [7]: Cytochrome P450 (CYP1A2), CYP1A2 (gene 1544)
As to the kind of experiment: LTEA_HepaRG_CYP1A2: Life Technologies and Expression Analysis (LTEA) Assay for Cytochrome P450 (CYP1A2) using HepaRG (AID 2283479). The method, boiled down: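 HepaRG, 48 h exposure, top 100 uM, half-log 8-pt, 0.5% DMSO vehicle, duplicates. Readout: TaqMan qRT-PCR of CYP1A2 mRNA, housekeeping-normalized (ACTB/GAPDH/POLR2A). Gain/loss fit relative to DMSO baseline.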

Read-out in experiment [8]: cysteine-aspartic acid protease (CASP8), CASP8 (gene 841)
As to the kind of experiment: LTEA_HepaRG_CASP8: Life Technologies and Expression Analysis (LTEA) Assay for cysteine-aspartic acid protease (CASP8) using HepaRG (AID 2283480). The gist of the method:
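Concentration-response in duplicate up to 100 uM (half-log steps, 0.5% DMSO) on differentiated HepaRG cultures for 48 h. Expression change of CASP8 mRNA is determined by TaqMan qRT-PCR with housekeeping-gene normalization.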

Sequence of Apoptosis regulator Bcl-2 (Homo sapiens) (P10415 whole entry, looked up): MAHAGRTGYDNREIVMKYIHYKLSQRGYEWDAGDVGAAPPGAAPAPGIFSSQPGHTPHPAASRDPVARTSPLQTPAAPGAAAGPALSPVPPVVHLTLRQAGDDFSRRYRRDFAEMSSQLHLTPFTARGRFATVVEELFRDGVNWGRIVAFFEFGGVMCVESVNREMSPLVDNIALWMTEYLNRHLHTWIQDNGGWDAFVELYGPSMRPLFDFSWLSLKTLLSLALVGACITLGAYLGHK
Sequence of Caspase-3 (Homo sapiens) (P42574 whole entry, looked up): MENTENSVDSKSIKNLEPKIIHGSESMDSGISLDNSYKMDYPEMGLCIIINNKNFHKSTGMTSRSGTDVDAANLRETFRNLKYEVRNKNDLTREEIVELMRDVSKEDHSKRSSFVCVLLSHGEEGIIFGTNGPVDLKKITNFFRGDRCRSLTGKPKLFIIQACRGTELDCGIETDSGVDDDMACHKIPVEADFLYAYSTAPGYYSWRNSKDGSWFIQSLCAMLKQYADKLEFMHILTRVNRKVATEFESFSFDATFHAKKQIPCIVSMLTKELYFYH

On to `CC(C)(OOC(C)(C)c1ccccc1)c1ccccc1`, for which the molecule was classed as inactive (in experiment [1]; in experiment [2]; with BCL2L11 (gene 10018); in experiment [3]; in [4]; in [5]). For the same molecule, the call (with Caspase-3 (Homo sapiens); in experiment [6]; in experiment [7]; in [8]) was inactive.

Take `O=Cc1ccco1`: the call (in experiment [1]; in experiment [2]; in the experiment with BCL2L11 (gene 10018); in experiment [3]; in experiment [4]; in experiment [5]) was inactive. Moreover, the outcome (with Caspase-3 (Homo sapiens); in [6]; in [7]; in experiment [8]) was inactive.

Turning to `c1ccc(C2CO2)cc1` (stereo not given), the call (in experiment [1]; in [2]; in the experiment with BCL2L11 (gene 10018); in experiment [3]; in experiment [4]; in experiment [5]) was inactive. Moreover, the molecule was classed as inactive (with Caspase-3 (Homo sapiens); in [6]; in experiment [7]; in experiment [8]).

`CN(C)C(=O)Nc1ccc(Cl)cc1`: the result (in experiment [1]; in [2]; with BCL2L11 (gene 10018); in experiment [3]; in experiment [4]; in experiment [5]) was inactive. Also, the outcome (in the experiment with Caspase-3 (Homo sapiens); in experiment [6]; in experiment [8]) was inactive. For the same molecule, the AC50 in experiment [7] was 55 µM (active).

Regarding `COC(=O)Nc1nc2ccccc2[nH]1`, the molecule was classed as inactive (in [1]; in experiment [2]; in the experiment with BCL2L11 (gene 10018); in experiment [3]; in experiment [4]; in experiment [5]). The call (in the experiment with Caspase-3 (Homo sapiens); in [6]; in experiment [8]) was inactive. The AC50 in experiment [7] was 31.8 µM (active).

For the molecule `Clc1ccc(C(c2ccc(Cl)cc2)C(Cl)(Cl)Cl)cc1`, the result (in experiment [1]; in the experiment with BCL2L11 (gene 10018); in [5]; with Caspase-3 (Homo sapiens); in [6]; in experiment [7]) was inactive. For the same molecule, the molecule was called inactive in experiment [8]. In addition, the AC50 in experiment [2], in [3] and in experiment [4] was 50 µM (active) each time.

Turning to `CCOC(=O)[C@]1(c2ccccc2)Oc2ccccc2[C@@H]1N`, the outcome (in [1]; in experiment [2]; in the experiment with BCL2L11 (gene 10018); in experiment [5]; with Caspase-3 (Homo sapiens); in experiment [6]) was inactive. For the same molecule, the molecule was classed as inactive in [8]. The AC50 in experiment [3] was 83.3 µM (active); in experiment [4], 88.7 µM (active); in experiment [7], 15.8 µM (active).

As for `COc1cc(C=O)cc2c1[C@H](COC(N)=O)[C@]1(OC(C)=O)ON2C[C@H]2[C@@H]1N2C(C)=O`, the half-maximal activity concentration (AC50) is 24.6 µM (active) in experiment [1]; 0.95 µM (active) in [2]; 1.29 µM (active) in the experiment with BCL2L11 (gene 10018); 0.316 µM (active) in experiment [3]; 3.89 µM (active) in experiment [8]. Besides, the call (in experiment [4]; in [5]; with Caspase-3 (Homo sapiens); in experiment [6]; in experiment [7]) was inactive.

`CCNS(=O)(=O)C(F)(F)C(F)(F)C(F)(F)C(F)(F)C(F)(F)C(F)(F)C(F)(F)C(F)(F)F`: the molecule was classed as inactive (in experiment [1]; in the experiment with BCL2L11 (gene 10018); in [4]; in [5]; with Caspase-3 (Homo sapiens); in [6]). Besides, the call in experiment [7] and in experiment [8] was inactive. The AC50 in experiment [2] is 65.2 µM (active); in experiment [3] it was 48.2 µM (active).

With `CCCSC(=O)N(CCC)CCC`, the result (in [1]; in experiment [2]; with BCL2L11 (gene 10018); in experiment [3]; in [4]; in [5]) was inactive. The outcome (with Caspase-3 (Homo sapiens); in experiment [6]; in experiment [7]; in experiment [8]) was inactive.

In the case of `O=[N+]([O-])c1ccc(Oc2ccc(Cl)cc2Cl)cc1`, the molecule was called inactive (in [1]; with BCL2L11 (gene 10018); in experiment [3]; in experiment [4]; in [5]; with Caspase-3 (Homo sapiens)). Moreover, the call in experiment [6] and in experiment [8] was inactive. Also, the results for the AC50 in experiment [2] and in [7] were 66.9 µM (active) and 27.2 µM (active), respectively.

As to `[O-][Cl+]O`, the molecule was called inactive (in experiment [1]; in [2]; in the experiment with BCL2L11 (gene 10018); in experiment [3]; in experiment [4]; in experiment [5]). For the same molecule, the call (with Caspase-3 (Homo sapiens); in experiment [6]; in experiment [7]; in experiment [8]) was inactive.

On to `CCCCOC(=O)c1ccccc1C(=O)OCc1ccccc1`, for which the molecule was called inactive (in experiment [1]; in experiment [2]; with BCL2L11 (gene 10018); in experiment [3]; in experiment [4]; in experiment [5]). Also, the outcome (with Caspase-3 (Homo sapiens); in experiment [6]; in [8]) was inactive. Also, the half-maximal activity concentration (AC50) in experiment [7] was 15.5 µM (active).

Values taken from PubChem BioAssay (EPA / NIEHS).
